# Out of some 310,000 compounds screened, about 14,000 (4.5%) showed an effect of 50% or more. The effect is printed as a negative number. Only a selection was taken, and strong results are over-represented in it overall.
# Molecular target: human ether-à-go-go-related gene (hERG) potassium channel (human, UniProt Q12809)
# Assay: primary screen, population patch clamp on CHO cells stably expressing hERG; higher = less effect of the substance
# 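Further: peak tail current of the secondary pulse compared with the same well before compound.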
# human ether-à-go-go-related gene (hERG) potassium channel, sequence (Q12809 whole entry, looked up): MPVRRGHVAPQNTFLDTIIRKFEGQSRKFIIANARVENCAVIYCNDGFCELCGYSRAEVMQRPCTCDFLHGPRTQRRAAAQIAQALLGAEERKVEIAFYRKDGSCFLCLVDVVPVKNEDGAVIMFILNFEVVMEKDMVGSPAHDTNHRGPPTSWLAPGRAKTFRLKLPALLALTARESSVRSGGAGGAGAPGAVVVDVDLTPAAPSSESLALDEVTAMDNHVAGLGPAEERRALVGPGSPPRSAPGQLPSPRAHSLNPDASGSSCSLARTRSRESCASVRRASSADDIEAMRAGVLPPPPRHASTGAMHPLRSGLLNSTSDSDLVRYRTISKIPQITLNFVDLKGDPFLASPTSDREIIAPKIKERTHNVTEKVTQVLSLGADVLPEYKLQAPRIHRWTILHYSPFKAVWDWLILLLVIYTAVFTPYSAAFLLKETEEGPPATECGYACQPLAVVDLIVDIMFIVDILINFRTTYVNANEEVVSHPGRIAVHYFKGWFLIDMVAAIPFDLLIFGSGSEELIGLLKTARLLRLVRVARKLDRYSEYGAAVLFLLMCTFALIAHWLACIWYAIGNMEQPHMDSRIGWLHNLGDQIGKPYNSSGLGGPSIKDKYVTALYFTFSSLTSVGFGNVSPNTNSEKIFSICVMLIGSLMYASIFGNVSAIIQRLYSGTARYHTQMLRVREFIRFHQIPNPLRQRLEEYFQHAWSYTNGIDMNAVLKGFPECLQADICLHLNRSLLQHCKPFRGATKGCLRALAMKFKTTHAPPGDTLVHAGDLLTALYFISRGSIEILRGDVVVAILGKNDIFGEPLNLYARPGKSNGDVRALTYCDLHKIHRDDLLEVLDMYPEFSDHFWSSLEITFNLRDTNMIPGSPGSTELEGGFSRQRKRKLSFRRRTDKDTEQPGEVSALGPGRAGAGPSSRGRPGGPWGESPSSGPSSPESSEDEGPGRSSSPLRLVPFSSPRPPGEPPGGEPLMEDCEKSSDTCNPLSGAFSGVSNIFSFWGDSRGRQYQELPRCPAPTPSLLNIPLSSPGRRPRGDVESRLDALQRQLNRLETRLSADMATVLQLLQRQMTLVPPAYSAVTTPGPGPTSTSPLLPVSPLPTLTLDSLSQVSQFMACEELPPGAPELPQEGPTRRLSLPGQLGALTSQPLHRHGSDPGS
row,Compound,"hERG current change (%, negative = inhibition) at 10uM [%]"
1,COc1ccc(OC)c(CN2CCN(Cc3cccc4ccccc34)CC2)c1.O=C(O)C(=O)O,-65.2
2,Cc1oc(-c2cccs2)nc1CN1CCN(Cc2ccc(F)c(F)c2)C(CCO)C1 (stereo not drawn),-47.2
3,O=C(O)/C(=C\c1ccc2ccccc2c1)c1cccc2ccccc12,6.53
4,CCOC(=O)C1(Cc2cccc(F)c2)CCN(C(=O)C2CCOCC2)CC1,-15
5,O=c1[nH]c(SCc2ccc(Cl)cc2)nc2ccccc12,3.49
6,CCC(C)(C)NC(=O)C(c1ccccc1)N(Cc1cccs1)C(=O)Cn1nnc2ccccc21 (stereo not drawn),7.58
7,COc1ccc(Cn2c(=S)[nH]c3cc(OC)c(OC)cc3c2=O)cc1,20.4
8,CC(C)C(NC(=O)c1ccc(F)cc1)C(=O)Nc1cccnc1 (stereo not drawn),0.585
9,CN(C)C(=O)Oc1ccc(OCc2n(C)c3ccccc3[n+]2C)cc1.[Cl-],5.79
10,Cl.O=C(CCN1CCOCC1)Nc1ccc(Cl)cc1,6.33
11,CCOC(=O)C1=C(OCc2ccc(Cl)cc2)C2C=C(C)C=CC2N=C1 (stereo not drawn),-69.1
12,O=C(c1cccnc1)N1CCN(S(=O)(=O)c2ccc3ccccc3c2)CC1,-34.9
13,CCC(NC(=S)NC1CCCCC1)c1ccc(C(C)C)cc1 (stereo not drawn),13.7
14,CN(CC1CCCN(CCc2ccc(Cl)cc2)C1)C(=O)c1ccco1 (stereo not drawn),-25.5
15,Cc1noc(C)c1C(=O)OCC(=O)N1CCN(S(=O)(=O)c2ccc3ccccc3c2)CC1,-0.697
16,O=c1c2ccccc2n(Cc2ccc(Cl)cc2)c(=O)n1Cc1ccco1,4.77
17,CCOc1ccc(N2CCc3c(C)nc(SC)nc32)cc1,-2.26
18,COc1cccc(CC2(CO)CCCN(Cc3ccc(CO)o3)C2)c1 (stereo not drawn),-7.04
19,CCOC(=O)c1c(CN(CC)CC)n(-c2ccccc2)c2ccc(O)cc12,-66.7
20,O=C(COC(=O)COc1ccccc1[N+](=O)[O-])Nc1ccccc1Br,3.82
21,Cc1[nH]c2ccccc2c1C(=O)CN1CCCC1,5.09
22,CCOc1c2ccc(C(=O)NCc3ccco3)cc2nn1CCOC,-0.63

row,Compound,"hERG current change (%, negative = inhibition) at 10uM [%]"
1,CC1CC(=O)Nc2ccc([N+](=O)[O-])cc2N1C (stereo not drawn),7.59
2,O=C(COC(=O)CCS(=O)(=O)c1ccccc1)Nc1cc(S(=O)(=O)N2CCCCC2)ccc1Cl,-4.61
3,CCN(CC)C(=O)C1CCN(Cc2ccc(Br)cc2)CC1.O=C(O)C(=O)O,-51.4
4,Cc1cccc(C)c1NC(=S)N(CCCN1CCCCC1)Cc1ccco1,-25.7
5,COc1cccc(C2C(C#N)=C(N)Oc3cc(C)[nH]c(=O)c32)c1OC (stereo not drawn),-10.4
6,COc1ccc(N2CCN(S(=O)(=O)c3ccc4c(c3)NC(=O)C(C)S4)CC2)cc1 (stereo not drawn),6.85
7,CC(=O)Nc1cccc(C(=O)Nc2ccc(S(=O)(=O)N3CCCCC3)cc2)c1,-10.3
8,COc1ccc(C)cc1-n1nnnc1SCc1cc(=O)n2cc(C)ccc2n1,-51.1
9,O=C(COc1ccc2ccc(=O)oc2c1)N1CCN(C(=O)C2COc3ccccc3O2)CC1 (stereo not drawn),-46.2
10,O=C(COC(=O)Cn1nc(-c2ccccc2)oc1=O)Nc1ccc(F)cc1,4.6
11,O=C(O)c1ccccc1OCCOc1ccccc1,3.63
12,Cc1c(C(=O)NCc2ccc(S(N)(=O)=O)cc2)oc2ccc(Cl)cc12,10
13,Cc1ccc(NC(=O)C(C)OC(=O)/C=C/c2ccccc2)cc1 (stereo not drawn),23
14,CC1CCN(C(=O)Cn2c(=O)n(Cc3ccc4c(c3)OCO4)c(=O)c3ccccc32)CC1,-18.5
15,Cc1sc2ncnc(Oc3ccc(-n4ccnc4)cc3)c2c1C,-68.4
16,COCCNC(=O)C(c1ccc(O)cc1)N(Cc1ccco1)C(=O)CCC(=O)Nc1ccccn1 (stereo not drawn),23.8
17,Cc1cc2nc(-c3ccco3)cc(C(F)(F)F)n2n1,-5.82
18,Cc1cn(C2C=CC(CO)O2)c(=O)[nH]c1=O (stereo not drawn),4.79
19,CCCCCCCCOC(=O)c1nc(Cl)c(Cl)c(N)c1Cl,-66.3
20,COc1cccc(C(=O)NCC2(c3ccccc3)CCCC2)c1OC,3.79
21,CCOC(=O)Cn1cnc2c(C#N)c3n(c2c1=O)CCCCC3,-9.52
22,O=C(O)c1ccc(-n2ccnc2)c([N+](=O)[O-])c1,32.1

row,Compound,"hERG current change (%, negative = inhibition) at 10uM [%]"
1,O=C(C[n+]1cc(-c2ccc(Cl)cc2)n2c1CCC2)Nc1nc(-c2ccc(F)cc2)cs1.[Cl-],-48.4
2,CCc1ccccc1NC(=S)N(CCN(C)C)Cc1cccs1,-22.4
3,Cc1ccc(Sc2ccc(CN3CCCC3)cc2[N+](=O)[O-])cc1,-83
4,Cc1ccc(N/C(N)=N/c2nc(C)cc(C)n2)cc1,-68.7
5,CC(C)(C)C(=O)O/N=C(\N)c1ccc([N+](=O)[O-])s1,20.7
6,CCCC/C(O)=C1\C(=O)CCCC1=NCCc1c(C)[nH]c2ccccc12,-12
7,CCOC(=O)c1cc(-c2ccccc2)sc1NC(=O)CC,1.19
8,O=C(CN1CCN(C(c2ccccc2)c2ccccc2)CC1)NC(=O)NCc1ccco1,-5.1
9,COc1cccc(OC)c1OCC(O)CN1CCN(c2ccc(F)cc2)CC1.Cl (stereo not drawn),-74.9
10,Cn1c2ccccc2c2c(C(=O)NCC3CCCO3)cn(C3CCCC3)c(=O)c21 (stereo not drawn),-0.664
11,C=C(C)C(=O)Nc1ccc2c(c1)OCCOCCOCCO2,-26.4
12,Cc1ccc(-c2cc(C(=O)NCCc3ccccn3)c3ccccc3n2)c(C)c1,-51.1
13,O=C(CN1CCOCC1)NCC(=O)Nc1ccc(Br)cc1C(=O)c1ccccc1,-37.1
14,CCOc1ccccc1CN1CCN(Cc2cccc3nonc23)CC1CCO (stereo not drawn),-73.3
15,O=C(Cc1c(Cl)cccc1Cl)OCC(=O)N1CCN(C(=O)c2ccco2)CC1,-14.9
16,Cc1ccc(CN2CCCN(Cc3ccccc3C)S2(=O)=O)cc1,21.1
17,Cc1ccccc1N1C(=O)C2ON(c3ccccc3)C(c3ccco3)C2C1=O (stereo not drawn),16.8
18,O=C(C[n+]1cc(-c2ccc(F)cc2)n2c1CCC2)Nc1nc(-c2ccccc2)cs1.[Cl-],-11.1
19,COCCCn1c(SCC(N)=O)nnc1-c1ccccc1,-0.75
20,CN(Cc1ccon1)C(=O)C1CCC(=O)N(Cc2ccc(Cl)cc2)C1 (stereo not drawn),-40.9
21,CC(=O)N1CCN(CC(O)COc2ccc(OCc3ccccc3)cc2)CC1 (stereo not drawn),-17.7
22,O=C(O)c1cc(-c2ccccc2)nn1CC1CC(c2cccc([N+](=O)[O-])c2)=NO1 (stereo not drawn),19.1

row,Compound,"hERG current change (%, negative = inhibition) at 10uM [%]"
1,O=C(C1=C[C@H](C2CCCCC2)C[C@H](OCCCCO)O1)N1CCN(Cc2ccc3c(c2)OCO3)CC1,-56.5
2,COc1cccc(CN2CCC(n3nccc3NC(=O)CCOc3ccccc3)CC2)c1O,-61.5
3,CC(C(=O)Nc1ccccc1)N(C)Cc1cccs1 (stereo not drawn),8.67
4,O=S(=O)(NCC(c1cccnc1)N1CCN(c2ccc(F)cc2)CC1)c1cc(F)ccc1F (stereo not drawn),-65.8
5,O=C(CN1CCc2ccccc2C1)Nc1ccccc1C(=O)NC1CC1,-24.5
6,Cc1ccc2nc(-c3ccc(NC(=O)CN4C(=O)NC(C)(c5ccc(OC(F)F)cc5)C4=O)cc3)sc2c1 (stereo not drawn),12.4
7,CCO[C@H]1OC(C(=O)N2CCN(Cc3ccc4c(c3)OCO4)CC2)=C[C@@H](C2CCCCC2)[C@@H]1CCCO,-55.5
8,O=C(COc1ccccc1)Nc1cc2c3c(c1)CC(=O)N3CCC2,-36
9,CC(C)(C)c1ccc(OCC(O)CN2CCN(C(=O)c3ccccc3)CC2)cc1.O=C(O)C(=O)O (stereo not drawn),-50.7
10,COc1ccc(NC(=O)C2CCN(C(=O)c3cccs3)CC2)cc1,-12.4
11,CC(C)N(Cc1ccccc1)C(=O)CN1C(=O)COc2ccc(S(=O)(=O)NC3CCCC3)cc21,-36.1
12,COc1cccc(CN(C)C(=O)c2ccc3nccnc3c2)c1,-6.89
13,Cc1cccc(NC2=NC(C)(C)N=C(N)N2)c1C,16.5
14,Cc1ccc(S(=O)(=O)N2CCC(C(=O)OCc3ccc([N+](=O)[O-])cc3)CC2)cc1,-69.8
15,CCN(Cc1ccccc1)C(=O)c1cc(COc2c(F)cccc2F)on1,3.85
16,Cc1ccccc1CSc1nnc(-c2cnccn2)n1C,7.84
17,Cc1ccccc1CN1CCCC(C(=O)Nc2ccccc2Oc2cccnc2)C1 (stereo not drawn),0.0346
18,CN(CC(=O)Nc1ccccc1Cl)C(=O)COC(=O)C1CCN(c2ccc(C(F)(F)F)cn2)CC1,-29.8
19,Cc1ccc2c(CSc3nnnn3C)cc(=O)oc2c1,-42.4
20,O=C(CCc1ccccc1)N1CCN(c2ccccn2)CC1,-9.9
21,CCOC(=O)Cn1cc(C#N)c(=O)[nH]c1=O,-17.8

# Source: PMC4336329 (PLoS ONE, 2015)
